Source: PubChem BioAssay
SUMO Mot1 rescue – blocks SUMOylation pathway, rescuing yeast Mot1-301 growth | S. cerevisiae Mot1-301 growth rescue, ATP luminescence, 38.5C; percent above DMSO median, 100 means doubled | growth rescue, % at 18.8 µM | 320,000 compounds, 1% hits;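 active = every valid replicate shows activation above 250% relative to neutral control wells; inactive = the rest, any valid replicate at or below 250%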;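 note: OY570 slx delta 5 strain wells were the positive control but not used for scaling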
Bfl-1 A1 inh – inhibitors of the anti-apoptotic protein A1, read as caspase activation; MEF A1-2A-BIM cells, Caspase-Glo 3/7 luminescence, 3 h; percent of clofoctol response, vehicle zero; caspase activation, % (no concentration beside the values); 330,000 compounds, 0.066% hits; AID 2462;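 active = over half of replicate activation scores above 10%, or exactly half above 10 with the replicate mean above 10; inconclusive = replicate mean below 10 yet half the replicates above 10; inactive = over half of replicates below 10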
aDG glyco up – alpha-DG glycosylation activation | Pro5-aDG cells, alpha-DG glycosylation AlphaScreen (IIH6); 0% Pro5, 100% B10-LARGE cell signal | activation, % at 10 µM | 360,000 compounds, 0.22% hits | AID 624168;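 active = activation of at least 8% versus controls, or a plate z-score of at least 8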;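 note: Pro5 are CHO cells carrying HIG-tagged alpha-DG that lacks glycosylation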
ARNT-TACC3 inh – ARNT/TACC3 interaction disruption; AlphaScreen His-ARNT PAS-B/GST-TACC3 binding, luminescence; TACC3 fragment carries E629A point mutation; 390,000 compounds, 0.66% hits; inhibition, % at 9.99 µM; AID 623870;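 active = mean inhibition of replicates at least 50% and at least half of replicates each reaching 50%; inconclusive = half or more replicates reach 50% but mean below 50%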;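 note: 0% = complete ARNT plus TACC3 wells and 100% = ARNT alone without TACC3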
AI-2 QS modul – modulators of Vibrio harveyi AI-2 quorum sensing system; Vibrio harveyi JMH597 AI-2 luminescence/OD600 ratio, 9 h; stronger effect = lower value; strain lacks LuxN and CqsS sensors; 0 = neutral-control median; activity change, % at 7.5 µM; 300,000 compounds, 0.4% hits; AID 2094; in the data active = activity change below about -75%, passing the limit was not always enough; inconclusive = no clear call, values can overlap the other calls;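 note: luminescence divided by OD600 gain over 9 h not by final OD600 alone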
* = called active by the depositor. A selection: hits, their analogues and other compounds. The true share with any hit is near 1.8%.

Screening COCCNCCCCOc1ccc(C)cc1[N+](=O)[O-] returned SUMO Mot1 rescue 7, Bfl-1 A1 inh 0, aDG glyco up 0 and AI-2 QS modul -15.
O=C(NN=Cc1ccc(O)cc1O)c1ccccc1NS(=O)(=O)c1cccs1 was read as SUMO Mot1 rescue -10, Bfl-1 A1 inh -1, aDG glyco up 0 and ARNT-TACC3 inh 47*.
O=C(N[C@H]1CC[C@H](CCn2cc(C3CCCCC3)nn2)O[C@@H]1CO)c1cccnc1 was read as ARNT-TACC3 inh 2.
Screening CC(=NNC(=S)N1CC2CCC(CC2)C1)c1cnccn1 returned aDG glyco up 0 and ARNT-TACC3 inh 51*.
COc1ccc(NC(=O)CSc2nnc(Cn3cnc([N+](=O)[O-])n3)n2C)cc1 was read as SUMO Mot1 rescue 344*, Bfl-1 A1 inh -1, aDG glyco up 0, ARNT-TACC3 inh 2 and AI-2 QS modul 19.
For C=CCOc1ccc(/C=C2\SC(=S)N(NS(=O)(=O)c3ccccc3)C2=O)cc1 the results were SUMO Mot1 rescue -13, Bfl-1 A1 inh 0, aDG glyco up 0, ARNT-TACC3 inh 1 and AI-2 QS modul -86*.
Cc1ccc(C2(c3noc(CN(C)CC4CCCCO4)n3)CCCC2)cc1 (stereo unspecified) was read as SUMO Mot1 rescue -7, Bfl-1 A1 inh 0, aDG glyco up 0, ARNT-TACC3 inh -8 and AI-2 QS modul 1.
C[C@H](CO)N1C[C@H](C)[C@H](CN(C)C(=O)Nc2ccc3c(c2)OCO3)Oc2ncc(C#CC(C)(C)O)cc2C1=O was read as ARNT-TACC3 inh -5.
`COc1ccc(S(=O)(=O)NCCc2cn3nc(C)c(C)nc3n2)cc1C` gave SUMO Mot1 rescue -5, Bfl-1 A1 inh 0, aDG glyco up 0, ARNT-TACC3 inh -6 and AI-2 QS modul 4.
Screening Nc1nc(CN2CCN(c3ccccn3)CC2)nc(Nc2ccc(F)cc2)n1 returned SUMO Mot1 rescue 68, aDG glyco up 0, ARNT-TACC3 inh 15 and AI-2 QS modul 24.
CN1CCc2c(sc(NC(=O)c3ccc(S(=O)(=O)N4CCCCCC4)cc3)c2C(N)=O)C1 was read as SUMO Mot1 rescue -3, Bfl-1 A1 inh -1, aDG glyco up 33*, ARNT-TACC3 inh 0 and AI-2 QS modul 24.
Cc1noc(C)c1NC(=O)N(C)C[C@@H]1Oc2ccc(NC(=O)Nc3ccc4c(c3)OCO4)cc2C(=O)N([C@@H](C)CO)C[C@@H]1C was read as ARNT-TACC3 inh 1.
Oc1c(Cl)cc(CN2CCCCC2)c2cccnc12 was read as SUMO Mot1 rescue 0, Bfl-1 A1 inh 0, aDG glyco up 0, ARNT-TACC3 inh 77* and AI-2 QS modul 11.
Cc1csc(NC(=O)c2cccn2C)n1 was read as SUMO Mot1 rescue -12, Bfl-1 A1 inh -8, aDG glyco up 0, ARNT-TACC3 inh 2 and AI-2 QS modul 33.
`CN(C)NC(=O)c1ccc([N+](=O)[O-])s1` gave SUMO Mot1 rescue 22, Bfl-1 A1 inh 0, aDG glyco up 0, ARNT-TACC3 inh 2 and AI-2 QS modul -7.
Screening CN(C)c1ccc2c(c1)[C@@H]1C[C@@H](CC(=O)NCc3cc(F)ccc3F)O[C@H](CO)[C@@H]1O2 returned ARNT-TACC3 inh active.
Fc1ccc(NC(=S)Nc2ccccc2N2CCOCC2)cc1Cl was read as Bfl-1 A1 inh -1, aDG glyco up 0, ARNT-TACC3 inh -1 and AI-2 QS modul 15.
Screening COc1cc([N+](=O)[O-])cc(/C=N/NC(=O)Cn2cncn2)c1O returned SUMO Mot1 rescue -9, Bfl-1 A1 inh -1, aDG glyco up 0, ARNT-TACC3 inh 61* and AI-2 QS modul 30.
CC(C)N(CCNC(=O)c1ccc(NC2=NC3CS(=O)(=O)CC3S2)cc1)Cc1ccco1 (stereo unspecified) was read as SUMO Mot1 rescue 9, Bfl-1 A1 inh 1, aDG glyco up 0, ARNT-TACC3 inh 3 and AI-2 QS modul 34.
Screening CCCOc1ccc(N2C(=O)CC(S/C(N)=N/N=C(\C)c3cccs3)C2=O)cc1 (stereo unspecified) returned SUMO Mot1 rescue 236, Bfl-1 A1 inh -2, aDG glyco up 0, ARNT-TACC3 inh 30 and AI-2 QS modul 13.
For O=c1oc2ccccc2c2nccnc12 the results were SUMO Mot1 rescue 324*, Bfl-1 A1 inh 0, aDG glyco up 0, ARNT-TACC3 inh 5 and AI-2 QS modul 7.
O=C(Nc1ccccc1F)c1ccc2ncsc2c1 was read as SUMO Mot1 rescue -17, Bfl-1 A1 inh -6, aDG glyco up 0, ARNT-TACC3 inh -60 and AI-2 QS modul 7.
COc1ccc(Br)cc1C(=O)Nc1cccc(-c2nnc(-c3ccco3)o2)c1 was read as SUMO Mot1 rescue 331*, Bfl-1 A1 inh -1, aDG glyco up 0, ARNT-TACC3 inh 2 and AI-2 QS modul -6.
COc1ccc(N(C(=O)CCl)C(C(=O)NCCc2ccccc2)c2cccs2)cc1Cl (stereo unspecified) was read as SUMO Mot1 rescue 264*, Bfl-1 A1 inh 3, aDG glyco up 0, ARNT-TACC3 inh -9 and AI-2 QS modul 17.
COc1ccc(CNC(=O)C[C@@H]2CC[C@H]3[C@@H](COc4ccc(NC(=O)C5CC5)cc4C(=O)N3C)O2)cc1 was read as ARNT-TACC3 inh active.
Cc1nn(C(=O)c2ccccc2)c2c1C(=O)CC(C)(C)C2 was read as SUMO Mot1 rescue 495*, Bfl-1 A1 inh 0, aDG glyco up 0, ARNT-TACC3 inh -2 and AI-2 QS modul 27.
Screening O=C(COC(=O)c1ccc(F)cc1F)Nc1ccc(Cl)cn1 returned SUMO Mot1 rescue -17, Bfl-1 A1 inh 0, aDG glyco up 0 and ARNT-TACC3 inh 8.
Screening O=C(Oc1c(CN2CCOCC2)cc(Cl)c2cccnc12)c1ccc(F)cc1 returned SUMO Mot1 rescue -21, Bfl-1 A1 inh 1, aDG glyco up 0, ARNT-TACC3 inh 65* and AI-2 QS modul 30.
`COc1cccc(C(=O)N2C[C@@H]3[C@H](c4ccccc42)[C@@H](CO)N3Cc2ccccc2F)c1` gave ARNT-TACC3 inh 28.
Screening CN(C)C(N)=NCCC[C@H](N)C(=O)O returned SUMO Mot1 rescue 62, Bfl-1 A1 inh 0, aDG glyco up 0, ARNT-TACC3 inh active and AI-2 QS modul 5.
For COc1ccc(CN2CCNC(=O)C2CC(=O)NCCc2c[nH]c3ccccc23)c(OC)c1 (stereo unspecified) the results were SUMO Mot1 rescue 524*, Bfl-1 A1 inh 0, aDG glyco up 0, ARNT-TACC3 inh 3 and AI-2 QS modul 30.
For CCCCCCNC1=NCCS1 the results were SUMO Mot1 rescue 720*, Bfl-1 A1 inh 0, aDG glyco up 0, ARNT-TACC3 inh -9 and AI-2 QS modul 12.
